The values that follow come from ChEMBL document CHEMBL4808148, “HDAC6 screening dataset using tau-based substrate in an enzymatic assay yields selective inhibitors and activators” (2021).

In general, inhibition refers to the drop in the measured response relative to a control, in per cent.

The experiment addresses T1, Protein deacetylase HDAC6 (Homo sapiens) (UniProt Q9UBN7).
T1 sequence (whole entry): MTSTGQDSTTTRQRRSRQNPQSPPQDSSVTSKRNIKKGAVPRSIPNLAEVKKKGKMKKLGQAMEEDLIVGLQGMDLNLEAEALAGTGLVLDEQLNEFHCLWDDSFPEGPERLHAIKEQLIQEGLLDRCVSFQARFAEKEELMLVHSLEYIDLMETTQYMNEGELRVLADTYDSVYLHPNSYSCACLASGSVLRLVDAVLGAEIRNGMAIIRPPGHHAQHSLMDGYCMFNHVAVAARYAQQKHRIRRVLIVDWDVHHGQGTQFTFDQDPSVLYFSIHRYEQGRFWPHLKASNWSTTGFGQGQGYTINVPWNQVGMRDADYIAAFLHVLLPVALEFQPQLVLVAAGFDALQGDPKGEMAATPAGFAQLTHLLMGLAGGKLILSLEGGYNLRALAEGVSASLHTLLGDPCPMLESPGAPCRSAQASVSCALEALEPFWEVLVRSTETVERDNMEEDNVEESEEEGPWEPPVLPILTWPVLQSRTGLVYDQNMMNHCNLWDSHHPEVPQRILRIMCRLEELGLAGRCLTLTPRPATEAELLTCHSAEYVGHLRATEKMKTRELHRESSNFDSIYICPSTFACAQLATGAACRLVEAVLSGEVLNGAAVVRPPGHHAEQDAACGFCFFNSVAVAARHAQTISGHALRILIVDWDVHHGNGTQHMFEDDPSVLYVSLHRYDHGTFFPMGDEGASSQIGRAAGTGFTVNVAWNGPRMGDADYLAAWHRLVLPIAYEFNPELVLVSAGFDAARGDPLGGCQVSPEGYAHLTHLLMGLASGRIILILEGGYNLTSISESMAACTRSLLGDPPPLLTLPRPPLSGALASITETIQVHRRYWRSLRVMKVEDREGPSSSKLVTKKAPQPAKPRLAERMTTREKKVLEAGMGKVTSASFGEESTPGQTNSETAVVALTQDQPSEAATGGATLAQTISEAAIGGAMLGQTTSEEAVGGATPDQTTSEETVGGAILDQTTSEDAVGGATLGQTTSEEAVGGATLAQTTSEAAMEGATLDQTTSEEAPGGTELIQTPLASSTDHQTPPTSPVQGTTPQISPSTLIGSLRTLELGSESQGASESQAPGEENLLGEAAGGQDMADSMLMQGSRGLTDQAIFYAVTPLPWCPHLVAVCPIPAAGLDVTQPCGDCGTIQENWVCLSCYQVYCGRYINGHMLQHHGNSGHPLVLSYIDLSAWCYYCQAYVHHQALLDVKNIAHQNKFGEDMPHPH
Conditions: at 10 µM.

Structures are written as SMILES. In all, about 5,600 compounds went through this assay and about 390 (7%) showed an effect of 50% or more. This excerpt belongs to a sample that is enriched for strong results. Starred links: 1 amine or outer side, 2 acyl side, 3 side chain; linkers in the order of their positions; H or OH if unused. Positions of bridges follow the written chain, without caps; N, C: chain ends. Residues, ends and D or L forms follow the SMILES beside them. X5 = O=C(CCC[*:2])[*:1]

For `CCN(Cc1ccccc1)C(=O)Cn1c(=O)n(C)c2cnc(-c3ccccc3)nc21`, the inhibition amounted to 31.2%. In the case of `O=C(O)CCCc1ccccc1` it was 15.3%; in that of `Cn1c(NCCN(CCO)CCCc2ccc([N+](=O)[O-])cc2)cc(=O)n(C)c1=O`, 7.31%; in that of `Nc1nc(NC[C@H]2CC[C@H](CNS(=O)(=O)c3cccc4ccccc34)CC2)nc2ccccc12`, 9.28%. For `N#C[C@@H]1CCCN1C(=O)CNC12CC3CC(CC(O)(C3)C1)C2`, the inhibition is -7.44%. For the compound `Cc1cc(C(=O)Nc2nc3cccc(Cl)c3n2[C@@H]2CCCCN(C(=O)/C=C/CN(C)C)C2)ccn1`, the inhibition was determined as -3.32%. Turning to `Clc1cccc2c1CN(C1=NCCN1)C2`, the inhibition was -3.56%. As to `CC1CCN(C(c2ccc(F)cc2)c2ccc(C(C)C(=O)O)cc2-c2ccc(C(F)(F)F)cc2)CC1` (configuration not stated), the inhibition was found to be 27.9%. As for `COc1cc(C[C@@H](CO)[C@H](CO)Cc2ccc(O)c(OC)c2)ccc1O`, the figure is 21.1%; as for `NC(=O)NC1NC(=O)NC1=O` (configuration not stated), 1.79%; as for `COc1cc2ncnc(Nc3ccc(Oc4ccccc4)cc3)c2cc1OC`, 1.72%. In the case of `Cn1c(NC[C@@H](N)Cc2ccccc2)nc(-c2ccncc2)c(-c2ccc3ccccc3c2)c1=O` it was 0.59%; in that of `CCCCOC(=O)c1cc2c(cn1)[nH]c1ccccc12`, 78.3%; in that of `CCOc1ccc(C(=O)OCCN(CC)CC)cc1`, 4.93%. For the compound `CC(C)c1ccc(CC(=O)N2CCC[C@@H](c3cccc(OC(C)(C)C(=O)O)c3)C2)cc1`, the inhibition worked out at 24.2%. Take `COc1ccc(-c2cc(=O)c3c(O)c(OC)c(O)cc3o2)cc1OC`: the inhibition amounted to 85.7%. As for `COc1cc(C2Oc3ccc(C4Oc5cc(O)cc(O)c5C(=O)C4O)cc3OC2CO)ccc1O` (configuration not stated), the figure is -5.75%; as for `NC(N)=O`, 5.48%. Take `CN1CCCC(CC2c3ccccc3Sc3ccccc32)C1` (configuration not stated): the inhibition came to 34.4%. As for `O=c1c(-c2ccc(O)cc2)coc2c(C3OC(CO)C(O)C(O)C3O)c(O)ccc12` (configuration not stated), the figure is 5.48%. As for `COc1cccc(OCCCN)c1-c1cc(Nc2cnc(C#N)cn2)n[nH]1`, the figure is -3.28%; as for `O=C(CCCl)NCc1ccccc1`, -3.62%.

In the case of `O=C(c1ccc2c(c1)OCO2)N1CCCCC1`, the inhibition was found to be 21.9%.

For the compound `O=C(Nc1ccc(N2CCC(C(=O)N3CCOCC3)CC2)cc1)c1cnc(Oc2ccccc2)nc1`, the inhibition is 3.27%. As for `COCCNC(=O)Cn1cnc([N+](=O)[O-])n1`, the figure is 6.28%; as for `NS(=O)(=O)c1cc2c(cc1Cl)N=C(CSCc1ccccc1)NS2(=O)=O`, 78.4%. As for `O=C(Nc1ccc(Cl)nc1)c1ccc(Cl)cc1`, the inhibition came out at 27.1%. In the case of `Clc1ccc(N/N=C(\c2ccccc2)c2ccccn2)nc1` it was 25.9%.

For the compound `O=C(O)c1c2ccccc2cc2ccccc12`, the inhibition came out at 22.9%.

With `CCCCCC(O)c1cccc(OCc2ccc3ccccc3n2)c1` (configuration not stated), the inhibition is 70.6%.

As to `CCOc1nc2cccc(C(=O)O)c2n1Cc1ccc(-c2ccccc2-c2nnn[nH]2)cc1`, the inhibition stood at -9.37%. In the case of `Cc1n[nH]c(C)c1Cc1sc2c(c1C(=O)N1C[C@H](O)CO1)c(=O)n(C)c(=O)n2CC(C)C` it was 39.2%.

With `Cc1c(C(=O)NC2CCCCC2)sc2nc3ccc(N)cc3n12`, the inhibition was 49.8%. In the case of `Nc1ccn([C@@H]2O[C@H](CO)[C@@H](O)C2(F)F)c(=O)n1`, the inhibition came out at -4.87%. As to `COc1ccncc1C(=O)NC(=O)Nc1ccc(-c2ccccc2)c(C(F)(F)F)c1`, the inhibition is 9.55%. In the case of `CN(C)c1ccc2c(c1)Sc1cc(N(C)C)ccc1N2` it was 66.8%. Take `Cc1c(F)cc(C(=O)NC2CC2)cc1-c1ccc(C(=O)NCC(C)(C)C)cn1`: the inhibition is -6.14%. In the case of `Fc1ccc(-c2nc3n(c2-c2ccncc2)CCS3)cc1` it was -4.98%. Take `COc1cc2nccc(Oc3ccc(NC(=O)Nc4ccc(F)cc4F)c(F)c3)c2cc1OC`: the inhibition is 10.8%. For the compound `COc1cccc(CN(C(=O)CC(C)(C)C)[C@H]2C[C@@H](C(=O)N3CCNCC3)N(Cc3ccc4c(c3)OCO4)C2)c1`, the inhibition was 2.2%. As for `C[C@@H]1CCCN1CCc1cc2cc(-c3ccc(C#N)cc3)ccc2o1`, the figure is 25.1%. As for `COc1ccc(-c2coc3cc(O)cc(O)c3c2=O)cc1`, the figure is 100%; as for `COc1cc2c(cc1OC)C(c1ccc(N)cc1)=NNC(=O)C2`, -3.23%; as for `COc1cc(C[C@H](C)[C@H](C)Cc2ccc3c(c2)OCO3)ccc1O`, 0.28%. With `C#CCN[C@@H]1CCc2ccccc21`, the inhibition amounted to 54%.

Take `COc1ccc(CC2NCCc3c2[nH]c2ccc(C)cc32)c(Cl)c1OC` (configuration not stated): the inhibition turned out to be -1.23%. As for `CC[C@H](C)[C@@H]1NC(=O)[C@H](Cc2ccc(OC)cc2)NC(=O)CCCSC[C@@H](C(=O)N2CCC[C@H]2C(=O)N[C@@H](CC(C)C)C(=O)NCC(N)=O)NC(=O)[C@H](CC(N)=O)NC(=O)[C@H](CCC(N)=O)NC1=O` (Y(Me)IQNCPLG-NH2; linker N-5 via X5), the figure is 11%. Turning to `C#CC1(O)CC[C@H]2[C@@H]3CCC4=CC(=O)CC[C@@H]4[C@H]3CC[C@@]21CC` (some centres not stated), the inhibition came out at 41%. For the compound `Cc1ccc(-n2nc(C(C)(C)C)cc2NC(=O)Nc2ccc(OCCN3CCOCC3)c3ccccc23)cc1`, the inhibition came to 71.1%. In the case of `Nc1ncnc2c1c(COc1cccc(Cl)c1)nn2C1CCOCC1` it was -8.17%; in that of `COc1cc(C=O)ccc1O`, -4.44%.

As to `C[N+](C)(C)CC[N+]1(C)Cc2c(Cl)c(Cl)c(Cl)c(Cl)c2C1`, the inhibition was 10.9%.
